# Screening results from PubChem.
# uPA surface inh = blocks generation of uPA at the cell surface; cell surface uPA generation assay, qHTS; Potency, µM (doses to about 38.3 µM), inactives show at the highest dose activity change, negative = inhibition, actives largely listed as inhibitors; 330,000 compounds, 0.31% hits; AID 540303; active means well fitted inhibition curve with a large enough effect; inconclusive means small, poorly fitted or top-dose-only effect; inactive means no such curve, though single readings can be large or run the other way; tested in mouse RAW 264.7 cells; further: potency means the concentration at half of the fitted maximal effect; on the % scale 0 is the no-effect control and ±100 the full control effect; nearly all actives have a fitted effect of over 55% in size
# CtBP-E1A inh = CtBP/E1A binding inhibition | AlphaScreen GST-E1A/His-CtBP binding, 1536-well; hits give low values | activity change, % (test concentration not listed) | 340,000 compounds, 0.49% hits | AID 651724; in the data active means activity change below about -65%; inconclusive means mostly about -30% to -63%; further: on the % scale 0 is the no-effect control and ±100 the full control effect
#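 Steps: dispense buffer (Tris pH 8.0, NaCl 300 mM, TCEP 1 mM, BSA, Tween 20); add 5X protein mix (GST-E1A, His-CtBP, 125 nM each); pin 23 nL compound; 2 h at 37 °C, dark; add 5X beads (50 ug/mL); 1 h; read.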
# Mito fusion yeast = blocks mitochondrial division or promotes mitochondrial fusion. AID 485298. 320,000 compounds, 0.23% hits. Potency, µM (titrated, usually from 46.1 µM), for inactives: at the highest dose growth rescue (activation), actives largely listed as activators. S. cerevisiae fusion-defective mutant growth rescue, CellTiterGlo 48 h; further: potency means the concentration at half of the fitted maximal effect; % of control where 0% means no effect; nearly all actives have a fitted effect of over 45% in size
#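 Growth-rescue viability read-out: after 48 h at the non-permissive 37C in glycerol/ethanol YPEG, yeast mitochondrial fusion mutants are measured by CellTiterGlo luminescence; compounds (23 nl pinned per well) restoring growth score as division inhibitors or fusion activators.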
# MBNL1 CUG block = inhibitors of human MBNL1 binding to CUG repeat RNA | Potency, µM (top dose mostly 57.5 µM), for the others: at the highest dose activity change, negative = inhibition, most hits filed as inhibitors | TR-FRET MBNL1-His/biotin-(CUG)12 binding, 665/545 ratio | 280,000 compounds, 0.036% hits | Q9NR56; active means well fitted inhibition curve with a large enough effect in the signal ratio, with a control signal flat, not every such curve was filed as active; inconclusive means small, poorly fitted or top-dose-only effect, or effect the other way, or a change in a side signal; inactive means no such curve, though single readings can be large or run the other way; the % refers to the signal ratio; further: potency means the concentration at half of the fitted maximal effect; on the % scale 0 is the no-effect control and ±100 the full control effect
#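 His-tagged MBNL1 binding to biotinylated (CUG)12 RNA was measured by TR-FRET using terbium anti-His antibody (0.055 ng/ul final) and streptavidin-XL665 (5 nM final). Compounds were titrated 92 nM to 58 uM; 60 min at room temperature.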
# Six1-Eya2 blk = Six1/Eya2 interaction inhibition. AlphaScreen GST-Six1/His-Eya2 binding, biochemical; hits give low values. 360,000 compounds, 0.56% hits. activity change, % (no concentration beside the values). Q15475+O00167. AID 651725; in the data active means activity change below about -65%; inconclusive means mostly about -30% to -63%; further: on the % scale 0 is the no-effect control and ±100 the full control effect
# Target sequence (O00167 whole entry, looked up): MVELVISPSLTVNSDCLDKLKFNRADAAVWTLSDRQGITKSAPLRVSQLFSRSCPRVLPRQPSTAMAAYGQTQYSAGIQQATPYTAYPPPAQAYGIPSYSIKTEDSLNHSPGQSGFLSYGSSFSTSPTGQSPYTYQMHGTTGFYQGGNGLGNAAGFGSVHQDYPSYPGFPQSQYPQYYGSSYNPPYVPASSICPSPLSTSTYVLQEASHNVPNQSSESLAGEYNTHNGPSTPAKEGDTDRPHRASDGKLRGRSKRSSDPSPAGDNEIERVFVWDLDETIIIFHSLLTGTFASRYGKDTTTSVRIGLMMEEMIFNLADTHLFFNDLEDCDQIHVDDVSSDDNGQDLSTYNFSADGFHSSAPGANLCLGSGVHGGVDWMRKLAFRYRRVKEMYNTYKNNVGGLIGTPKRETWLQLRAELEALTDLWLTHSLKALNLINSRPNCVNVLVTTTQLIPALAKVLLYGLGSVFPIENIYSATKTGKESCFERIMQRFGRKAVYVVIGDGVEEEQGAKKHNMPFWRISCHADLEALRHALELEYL
# Target sequence (Q15475 whole entry, looked up): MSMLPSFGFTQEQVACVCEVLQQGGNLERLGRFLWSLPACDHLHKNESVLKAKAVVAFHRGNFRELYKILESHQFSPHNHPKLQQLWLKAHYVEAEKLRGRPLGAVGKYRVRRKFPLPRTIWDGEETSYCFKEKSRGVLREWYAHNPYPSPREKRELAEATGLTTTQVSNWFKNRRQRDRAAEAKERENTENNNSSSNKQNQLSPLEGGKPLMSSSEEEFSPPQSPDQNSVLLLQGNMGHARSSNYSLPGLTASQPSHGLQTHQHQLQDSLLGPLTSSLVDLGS
#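 AlphaScreen with GST-Six1 and His-Eya2 (5X mix: 250 nM and 500 nM), glutathione donor and nickel acceptor beads; buffer 50 mM Tris pH 8.0, 300 mM NaCl, 1 mM TCEP; 1 h at 37 C in the dark.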
# MBNL1 TRFRET = blocks human MBNL1 binding to CUG repeat RNA, TR-FRET validation | shares compounds with MBNL1 CUG block | TR-FRET MBNL1-His / biotin-(CUG)12 binding, 60 min | Potency, µM (highest dose often 57.6 µM), for the others: at the highest dose activity change, negative = inhibition, hits mostly inhibitors | 140 compounds, 50% hits | AID 493199
# MBNL1 AlphaScrn = MBNL1-CUG RNA binding inhibition, AlphaScreen validation. shares compounds with MBNL1 CUG block. AlphaScreen MBNL1-His / biotin-(CUG)12 binding. Potency, µM (top dose mostly 57.7 µM), for the others: at the top dose activity, negative = inhibition, hits mostly inhibitors. 140 compounds, 30% hits. AID 493205
# MBNL1 HTRF CS = hit in HTRF counterscreen for MBNL1-poly(CUG) binding inhibitors | Potency, µM (doses to about 57.6 µM), for inactives: at the highest dose activity, negative = inhibition, usual class: inhibitors | AID 651843 | His-Menin/biotin-MLL peptide TR-FRET counterscreen | shares compounds with MBNL1 CUG block | 120 compounds, 20% hits
# Starred values were filed as active, the others as inactive; ? = inconclusive; · = no result shown. Compounds with a hit are over-represented: about 1.1% of the library has one in this group of screens. Unless noted, the call rests on the fitted dose curve; in most records, active means well fitted curve in the direction sought with a large enough effect; inconclusive means small, poorly fitted or top-dose-only effect, or another doubt; inactive means no such curve, though single readings can be large; an effect the other way counts as inactive or inconclusive.
SMILES,uPA surface inh,CtBP-E1A inh,Mito fusion yeast,MBNL1 CUG block,Six1-Eya2 blk,MBNL1 TRFRET,MBNL1 AlphaScrn,MBNL1 HTRF CS
COCCNC(=O)CCC1CCN(C/C=C/c2ccccc2OC)CC1,-1.4%,-2.4,2.4%,-34.3%,-7.2,-20.2%,?,4.5%
O=C1NC[C@H](CCCCN2C[C@H](Cc3ccc(O)cc3)N(CC3CCCCC3)C(=O)C2=O)N(CC2CCCCC2)C1=O,·,-2.9,·,·,5.7,·,·,·
COc1cc(CNCCCSc2nnnn2C)cc(Br)c1OC,·,·,-3.1%,·,·,·,·,·
Cc1cc2nc(-c3ccccc3Br)n(/C=C(\c3ccccc3)n3c(=O)[nH]c4ccccc43)c2cc1C,·,8.2,·,·,5.6,·,·,·
COc1cc(NC(=O)C(C)Oc2ccccc2)c(OC)cc1NC(=O)c1ccccc1 (stereo not given),5.5%,-4.8,-3.1%,-5.4%,-27.5,·,·,·
O=C(Nc1cccnc1Cl)c1cc(-c2cccc(O)c2)on1,1.5%,-11.6,-2.9%,7.08µM*,-29.8,13µM*,?,-62.3%
COc1ccc(Cc2n[nH]c(=S)n2NC(=O)Nc2ccc(Cl)c(Cl)c2)cc1,2.7%,·,3.9%,14.1µM*,3.4,10.3µM*,-28.4%,41.1µM*
O=C(Nc1ccc(Cl)c(Cl)c1)Nn1cnnc1,0.7%,5.0,-10.3%,7.94µM*,-3.1,6.51µM*,12.3%,32.6µM*
CCCOc1ccc(N2C(=O)CC(N(CCc3ccc(OC)cc3)C(=O)c3ccccc3)C2=O)cc1 (stereo not given),-9.9%,1.8,5.6%,2.7%,1.2,·,·,·
CCOc1ccc2[nH]c(=O)c(C(c3nnnn3Cc3ccco3)N3CCN(C)CC3)cc2c1 (stereo not given),-1.8%,-7.2,-26.6%,?,-0.8,-6.0%,-9.6%,3.6%
Cc1ccc(S(=O)(=O)N2C[C@@H]3CCCC[C@@H]3[C@@H](C)[C@H]2c2cn(Cc3ccccc3)c3ccccc23)cc1,?,4.1,·,·,-5.7,·,·,·
O=C(NCc1ccccn1)c1ccc2c(=O)n3nc(Nc4ccccc4)sc3nc2c1,-0.4%,-18.8,1.2%,-4.2%,-11.6,·,·,·
Cc1ccc(NC(=O)Nn2cnnc2)cc1Cl,2.6%,10.5,-1.3%,39.8µM*,2.2,25.9µM*,-0.7%,?
O=C(Nc1cccc2cccnc12)c1ccc(F)cc1,·,·,-4.8%,·,·,·,·,·
COc1ccc(CC(=O)Oc2ccc(C)cc2Br)cc1OC,-4.6%,6.4,-3.5%,15.8µM*,2.7,?,5.17µM*,16.3µM*
COc1ccc2cc(C[C@@H]3CC[C@@H](CO)O3)ccc2c1,?,3.1,·,·,2.8,·,·,·
CCOC(=O)CCCCC(=O)c1[nH]c(=O)[nH]c1CSc1nnc2c3ccccc3n(C(C)C)c2n1,-2.2%,-20.3,5.2%,28.2µM*,-16.4,?,3.66µM*,-10.5%
COC(=O)C1=C(C)N(Cc2ccccc2)C(=NCC2CC2)N[C@H]1c1ccc(Br)cc1,·,·,-20.0%,-8.4%,·,·,·,·
CC1=C(C#N)c2nc(N)c(C#N)c(C)c2/C1=C\c1ccc(C)cc1,·,·,11.6%,?,·,·,·,·
CCc1ccc(C(O)c2ncc(-c3ccccc3OC)[nH]2)cc1 (stereo not given),·,-9.9,·,·,-8.8,·,·,·
O=C(NNC(=S)NC(=O)c1cccnc1)c1ccc(F)cc1,1.0%,-3.2,7.4%,·,-1.0,·,·,·
Cn1nccc1NC(=O)Nc1ccc(Cl)cc1,-8.0%,·,-7.3%,39.8µM*,2.3,10.3µM*,0.1%,?
O=C(NCc1ccccn1)[C@@H]1CCCN1C(=O)[C@@H]1CCCN1C(=O)c1cccc2ccccc12,·,-8.7,·,·,2.2,·,·,·
O=c1[nH]c(=S)ccn1C1OC(CO)C(O)C1O (stereo not given),?,10.1,·,·,5.3,·,·,·
Cc1ccc(C(=O)NCCN2C3=NC[C@H](C(C)C)N3C[C@H]2Cc2ccc(O)cc2)cc1Br,-10.7%,-18.7,-0.9%,39.8µM*,-13.7,41.1µM*,?,-26.4%
SMILES,uPA surface inh,CtBP-E1A inh,Mito fusion yeast,MBNL1 CUG block,Six1-Eya2 blk,MBNL1 TRFRET,MBNL1 AlphaScrn,MBNL1 HTRF CS
O=S(=O)(c1ccc2oc(=S)[nH]c2c1)N1CCCCC1,13.1%,·,6.6%,·,0.4,·,·,·
CC1=C(C(N)=O)C(c2cccnc2)n2nc(SCc3ccccc3Cl)nc2N1 (stereo not given),-2.2%,-4.2,-0.8%,25.1µM*,1.2,1.9%,-4.4%,-0.3%
Cc1ccc(NC2c3ncccc3C(=O)N2Cc2cccs2)cc1 (stereo not given),-1.3%,4.2,6.4%,39.8µM*,-8.4,51.7µM*,25.9µM*,-4.2%
CCC(c1nnc(SCC(=O)NC23CC4CC(CC(C4)C2)C3)o1)N(C)C (stereo not given),-5.2%,3.0,3.3%,-3.5%,3.9,·,·,·
Cn1nccc1NC(=O)Nc1cccc(Br)c1,-31.7%,5.5,-5.5%,10µM*,20.9,8.19µM*,-4.6%,25.9µM*
O=C1C(SCCO)=C(SCCO)C(=O)c2ccccc21,-100.5%,?,?,?,-2.7,5.01µM*,10µM*,·
O=C(OC[C@H]1O[C@@H](OC(=O)c2cc(O)c(O)c(OC(=O)c3cc(O)c(O)c(O)c3)c2)[C@H](OC(=O)c2cc(O)c(O)c(OC(=O)c3cc(O)c(O)c(O)c3)c2)[C@@H](OC(=O)c2cc(O)c(O)c(OC(=O)c3cc(O)c(O)c(O)c3)c2)[C@@H]1OC(=O)c1cc(O)c(O)c(OC(=O)c2cc(O)c(O)c(O)c2)c1)c1cc(O)c(O)c(OC(=O)c2cc(O)c(O)c(O)c2)c1,·,·,12.0%,·,·,·,·,36.6µM*
O=Cc1cc2cc3c(cc2nc1Cl)OCCO3,-1.6%,6.6,-0.2%,?,0.9,·,·,·
Cc1cc2c(c(=O)n1CCN(C)C)C(c1ccccc1Br)C(C#N)=C(N)O2 (stereo not given),1.6%,0.3,2.2%,10µM*,-1.9,13µM*,-7.2%,25.9µM*
O=C(Nc1ccc(Br)cc1)Nn1cnnc1,-2.6%,-14.5,-4.6%,31.6µM*,-17.0,41.1µM*,13.1%,?
CCOC(=O)/C(=N\Nc1ccccc1Cl)N1CC(C)OC(C)C1 (stereo not given),1.6%,-0.6,1.7%,0.0251µM*,-12.9,-4.2%,-6.0%,-1.2%
